Over roughly 33,000 sequences, “E-score (-0.5 to 0.5)” has its median near -0.041; the highest 2% begin near 0.37. The entries come from a sample that favours the highest values as a whole.
What follows are sequences tested against T1, Ecm22 (UniProt Q05958) (assay: PBM E-score (8-mer binding enrichment) (E-score (-0.5 to 0.5)); higher = stronger / more preferred TF binding). Conditions: protein concentration: 200 nM; construct: GST-full length.
T1 sequence: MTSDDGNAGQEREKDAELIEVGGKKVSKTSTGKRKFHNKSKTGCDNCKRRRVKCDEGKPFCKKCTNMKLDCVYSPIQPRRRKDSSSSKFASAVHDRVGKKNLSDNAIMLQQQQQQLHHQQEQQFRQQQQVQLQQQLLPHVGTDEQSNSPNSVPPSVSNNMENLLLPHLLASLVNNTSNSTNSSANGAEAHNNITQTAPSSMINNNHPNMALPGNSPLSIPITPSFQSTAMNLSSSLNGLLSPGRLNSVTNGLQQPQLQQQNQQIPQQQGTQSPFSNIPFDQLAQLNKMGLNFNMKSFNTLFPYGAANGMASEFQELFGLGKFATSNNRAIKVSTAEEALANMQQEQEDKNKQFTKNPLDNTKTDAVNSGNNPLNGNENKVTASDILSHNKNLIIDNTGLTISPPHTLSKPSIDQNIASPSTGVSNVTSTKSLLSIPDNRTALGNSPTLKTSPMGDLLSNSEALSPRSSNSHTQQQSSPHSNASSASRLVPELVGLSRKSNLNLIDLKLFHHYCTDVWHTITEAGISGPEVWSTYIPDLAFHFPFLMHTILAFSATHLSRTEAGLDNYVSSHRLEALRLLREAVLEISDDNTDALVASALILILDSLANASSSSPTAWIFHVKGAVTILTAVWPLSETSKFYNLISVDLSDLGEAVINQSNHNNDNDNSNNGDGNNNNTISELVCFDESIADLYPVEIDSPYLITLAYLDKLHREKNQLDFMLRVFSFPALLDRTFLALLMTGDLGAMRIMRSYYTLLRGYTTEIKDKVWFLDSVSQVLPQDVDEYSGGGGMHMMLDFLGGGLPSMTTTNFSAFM
In short: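 Yeast transcription factors carrying a GST tag, as full-length proteins or DNA-binding domains, were produced by PURExpress in vitro transcription/translation. About 100-200 nM protein was applied to universal all-10-mer Agilent arrays, double-stranded by primer extension on fresh or once-stripped slides. Bound protein was detected with fluorescent anti-GST, and scans were normalised with masliner. The Universal PBM Analysis Suite gave each ungapped eight-base word, pooled with its reverse complement, an E-score, a modified Wilcoxon-Mann-Whitney statistic.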

Compared with AGATACTG, CGGACGTA is higher in “PBM E-score” value: -0.0213 for the first, 0.205 for the second.

First: ACTTTTAT
Second: CTACAGTC
The “PBM E-score” value of the first is lower: -0.217 for the first, -0.0606 for the second.

First: AACAGGTA
Second: AATAAGGC
The “PBM E-score” value of the first is higher: -0.0274 for the first, -0.225 for the second.

First: ACGTATCG
Second: CCGTATAG
The “PBM E-score” value of the first is lower: 0.192 for the first, 0.465 for the second.

First: CCGTATCG
Second: CGGTATAG
The “PBM E-score” value of the first is higher: 0.291 for the first, 0.0179 for the second.

First: ACGTATAG
Second: ACGTATTG
The “PBM E-score” value of the first is higher: 0.403 for the first, 0.22 for the second.

Going from CTGAAGTA to TCACCAAA, the “PBM E-score” value rises from -0.134 to 0.0237.

Compared with TCGGATAA, CCGGATAA is lower in “PBM E-score” value: 0.372 for the first, 0.0584 for the second.

First: ACGGATAA
Second: AGCAGCCG
The “PBM E-score” value of the first is higher: 0.159 for the first, -0.0197 for the second.

Going from ATATAGGC to AAACGCAT, the “PBM E-score” value rises from -0.00233 to 0.0604.

Compared with GGACGACC, AGACGACT is higher in “PBM E-score” value: -0.107 for the first, 0.065 for the second.

First: TAACGACA
Second: GCACGACC
The “PBM E-score” value of the first is higher: 0.352 for the first, -0.219 for the second.

First: CAACGACG
Second: CGACGACG
The “PBM E-score” value of the first is higher: 0.351 for the first, 0.127 for the second.

Compared with CAACGACA, GAACGACC is higher in “PBM E-score” value: 0.346 for the first, 0.451 for the second.

Compared with AAACGACT, GAACGACA is higher in “PBM E-score” value: 0.437 for the first, 0.456 for the second.

Going from ACACGACT to AAACGACG, the “PBM E-score” value rises from 0.117 to 0.465.

Compared with ATAGCTCC, CCCTTCCA is lower in “PBM E-score” value: -0.169 for the first, -0.32 for the second.

Going from ACCGGATG to CTCCTCTC, the “PBM E-score” value falls from 0.0481 to -0.0778.

First: GGTGTGAC
Second: CTCGCACC
The “PBM E-score” value of the first is lower: -0.177 for the first, 0.31 for the second.

First: AGATCCGG
Second: ATCGGTCG
The “PBM E-score” value of the first is lower: -0.0497 for the first, 0.211 for the second.

Compared with CCACGACA, AAACGACA is higher in “PBM E-score” value: -0.0411 for the first, 0.467 for the second.

Compared with CAACGACC, AATCGACC is lower in “PBM E-score” value: 0.278 for the first, -0.0105 for the second.

First: TCACGACA
Second: AAACGACC
The “PBM E-score” value of the first is lower: 0.00255 for the first, 0.45 for the second.

Going from CCTTCCGC to GAGAGGGA, the “PBM E-score” value falls from -0.184 to -0.212.

Compared with AGATACGC, CGATACAA is lower in “PBM E-score” value: 0.196 for the first, 0.148 for the second.

First: CGATACGC
Second: CGATACGA
The “PBM E-score” value of the first is lower: 0.2 for the first, 0.454 for the second.

Going from GGATACGA to GGATACCA, the “PBM E-score” value falls from 0.45 to -0.0853.

Compared with GGATACTA, AGATACGA is higher in “PBM E-score” value: -0.144 for the first, 0.47 for the second.

Going from AGATACGG to CAAATGCC, the “PBM E-score” value falls from 0.28 to -0.27.

Going from TGCAAGAA to AAGCCATA, the “PBM E-score” value rises from -0.0877 to -0.0528.

Compared with CCTTCCCG, ACAGAGCG is higher in “PBM E-score” value: -0.043 for the first, 0.00751 for the second.

Going from CCTTGAAA to ACGAGTTA, the “PBM E-score” value rises from -0.0768 to 0.422.

Going from AGGAGTTG to ACGAGTTC, the “PBM E-score” value rises from 0.0179 to 0.319.

Compared with CCGAGTTA, ACGAGTTG is higher in “PBM E-score” value: 0.0641 for the first, 0.371 for the second.

Going from GCGAGTTA to GGGAACCC, the “PBM E-score” value falls from 0.191 to 0.0178.

First: CGCCCAGA
Second: CCCAACCA
The “PBM E-score” value of the first is lower: -0.104 for the first, 0.0792 for the second.

Going from GAAGAGAC to GACCTTCA, the “PBM E-score” value falls from 0.0183 to -0.0961.

First: CGTTTGGC
Second: CATTTAGC
The “PBM E-score” value of the first is higher: 0.394 for the first, 0.0683 for the second.

Going from AGTTTGGC to CGTTTGGA, the “PBM E-score” value rises from -0.00953 to 0.366.

First: AGTTTAGC
Second: AGTTTAGA
The “PBM E-score” value of the first is lower: -0.19 for the first, -0.186 for the second.

Compared with CGTTTAGC, GGTTTAGA is lower in “PBM E-score” value: 0.464 for the first, -0.179 for the second.

Compared with CGTTTAGA, CACTGCTG is lower in “PBM E-score” value: 0.446 for the first, -0.147 for the second.

First: GCTGCTAC
Second: GACCCGGA
The “PBM E-score” value of the first is higher: 0.124 for the first, -0.17 for the second.

First: CTCCGCGC
Second: CCGTAGAA
The “PBM E-score” value of the first is lower: -0.0267 for the first, 0.122 for the second.

Compared with TCGTAGAA, ACGTAGCA is lower in “PBM E-score” value: 0.384 for the first, 0.0433 for the second.

First: CCGTAGCA
Second: GCGTAGAA
The “PBM E-score” value of the first is higher: 0.165 for the first, -0.0103 for the second.

First: TCGTAGCA
Second: AAGACCTC
The “PBM E-score” value of the first is higher: 0.419 for the first, -0.2 for the second.
